Source: PubChem (National Center for Advancing Translational Sciences (NCATS))
TbPYK inhibitor – qHTS of Trypanosoma Brucei Inhibitors. TbPYK enzyme, Kinase-Glo Plus ATP luminescence, 45 min. 410,000 tested, 0.12% active. Potency, µM (highest dose often 76.8 µM), actives largely listed as inhibitors. AID 624173, 2012. pyruvate kinase (Trypanosoma brucei), Q57TT1; also: nearly all actives have a fitted effect of over 50% in size
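Luminescence from Kinase-Glo Plus, added after a 45-minute room-temperature reaction, served as the end-point read-out. The enzyme and substrate were preincubated with compound before ADP (130 uM final) initiated turnover. Concentration-effect curves came from normalized qHTS data.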
AmpC detergent – qHTS Inhibitors of AmpC Beta-Lactamase (assay with detergent); P00811; AmpC hydrolysis of nitrocefin, absorbance 480 nm, 0.01% Triton; Potency, µM (highest dose often 114 µM), hits mostly inhibitors; 370,000 tested, 0.041% active; AID 485294, 2010; also: nearly all actives have a fitted effect of over 25% in size
Target sequence (P00811 whole entry, looked up): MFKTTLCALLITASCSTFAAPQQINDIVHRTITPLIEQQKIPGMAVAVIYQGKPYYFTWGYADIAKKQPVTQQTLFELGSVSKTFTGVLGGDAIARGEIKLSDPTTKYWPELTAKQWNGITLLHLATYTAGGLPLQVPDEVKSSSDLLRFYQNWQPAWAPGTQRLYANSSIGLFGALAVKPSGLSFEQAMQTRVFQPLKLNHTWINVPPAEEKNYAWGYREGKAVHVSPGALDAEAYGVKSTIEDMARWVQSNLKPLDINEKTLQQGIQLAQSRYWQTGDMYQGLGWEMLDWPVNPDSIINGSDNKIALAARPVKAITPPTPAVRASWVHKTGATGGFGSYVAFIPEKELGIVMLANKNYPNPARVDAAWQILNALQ
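20 mM phosphate pH 7.0 + 0.01% (detergent screen) or 0.0001% Triton X-100; 5.3 nM AmpC reagent; cpd preinc 15 min RT; nitrocefin (800 uM stock) to start; A480 q20 s × 4 min; Activity was normalised to no-enzyme and no-compound control wells.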
SARS PLP yeast – qHTS of Yeast-based Assay for SARS-CoV PLP; S. cerevisiae expressing SARS-CoV PLpro, growth rescue; Potency, µM (titrated, usually from 32.9 µM), usual class: activators; 330,000 tested, 0.19% active; AID 485353, 2010; calls by dose curve; also: nearly all actives have a fitted effect of over 55% in size
AmpC inh no detg – qHTS Inhibitors of AmpC Beta-Lactamase (assay without detergent); P00811; AmpC nitrocefin hydrolysis, absorbance 480 nm, 0.0001% Triton; Potency, µM (highest dose often 57.1 µM), actives largely listed as inhibitors; 330,000 tested, 0.52% active; AID 485341, 2010; also: nearly all actives have a fitted effect of over 20% in size
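AmpC (5.3 nM in the dispensed reagent) in 20 mM phosphate pH 7.0 with 0.01% (detergent screen) or 0.0001% Triton X-100 was preincubated with compounds for 15 min at room temperature. Nitrocefin was then added from an 800 uM solution, and hydrolysis was followed at 480 nm.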
RE007 growth inh – qHTS Assay for Inhibitors of the HIV-1 protein Vpr. 360,000 tested, 0.21% active. Potency, µM (top dose mostly 92.2 µM), hits mostly inhibitors. S. pombe RE007 Vpr strain, BacTiter-Glo ATP luminescence, 24 h; active = well fitted falling curve with a large enough effect; inconclusive = small, poorly fitted or top-dose-only effect; inactive = no such curve, though single readings can be large or run the other way; also: nearly all actives have a fitted effect of over 50% in size
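Fission yeast RE007 carrying one integrated HIV-1 vpr copy, seeded at OD 0.01 in PMG+AL medium with 23 nL pinned compound. Grown 24 h at 30 degrees; viability read by BacTiter-Glo luminescence after 5 min.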
Sm TGR block – qHTS Assay for the Inhibitors of Schistosoma Mansoni Peroxiredoxins | 360,000 tested, 3% active | Schistosoma mansoni thioredoxin glutathione reductase (TGR), Q962Y6 | purified TGR, DTNB reduction, TNB absorbance 405 nm | Potency, µM (top dose mostly 114 µM), most hits filed as inhibitors; also: nearly all actives have a fitted effect of over 60% in size
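First, TGR (20 nM dispensed) and NADPH were mixed with compound. Second, a 15 min room-temperature incubation followed. Third, further NADPH and then DTNB were added to start the reaction. Finally, TNB absorbance was monitored kinetically.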
Numbers stand for hits; i = inactive; ? = inconclusive; nt = no result shown; ! = not confirmed by another sample; [ ] = remark or other dose. Most compounds without a hit are left out; they make up all but 3.3% or so of the library. Unless noted, calls follow the shape of the dose curve; as a rule, active = well fitted curve in the direction sought with a large enough effect; inconclusive = small, poorly fitted or top-dose-only effect, or another doubt; inactive = no such curve, though single readings can be large; an effect the other way counts as inactive or inconclusive.

SMILES	TbPYK inhibitor	AmpC detergent	SARS PLP yeast	AmpC inh no detg	RE007 growth inh	Sm TGR block
CCc1ccccc1NC(=O)C1C2C=CC(O2)C1C(=O)O (stereo not given)	i	i	i	i	i	18µM
OC(CCN1CCCCC1)(c1ccccc1)C1CCCCC1 (stereo not given)	i	?	i	i	i[18.4 µM]	i
COc1cccc(C(=O)NCCS(=O)(=O)NCc2ccc3c(c2)OCO3)c1	i	?	i	35µM	i	i
CC(=O)C1=C(c2ccccc2)NC(=S)NC1c1ccc(O)c(O)c1 (stereo not given)	i	i	i	i	i	i
C=CCN1CC[C@]23c4c5ccc(O)c4O[C@H]2C(=O)CC[C@@]3(O)[C@H]1C5	i	?	i	i	i	44.7µM!
O=C(Nc1ccc2c(c1)OCO2)Nc1ccccc1F	i	i	i	i	i	i
CCCCn1c(SCC(=O)NCc2ccco2)nc2ccccc2c1=O	i	?	i	i	i	i
COc1ccc(-c2nn(-c3ccccc3)cc2C(=O)Nc2cccc(C(=O)O)c2)cc1[N+](=O)[O-]	i	i	i	3.55µM	i	i
CCc1c(C)sc(NC(=O)c2cc(-c3ccc(OC)cc3)on2)c1C#N	i	i	nt	nt	nt	i
CCCCCCSC1=C(C#N)C(c2ccc(C)o2)CC(=O)N1 (stereo not given)	i	i	i	i	i	45µM
COC(=O)c1scc(C#N)c1N/N=C(\C#N)S(=O)(=O)c1ccc(Cl)cc1	i	i	i	i	i	31.6µM
COc1ccc(N2CCN(S(=O)(=O)c3ccc(F)c(C(=O)Nc4ccccc4Cl)c3)CC2)cc1	i	i	nt	nt	nt	i
c1ccc(-c2ccc3[nH]ccc3c2)cc1	i	i	i	i	i	i
COc1ccc2c(c1)CCc1c(C(=O)Nc3ccccc3C(F)(F)F)noc1-2	i	i	nt	nt	nt	i
Cc1ccc(C(=O)N2CC(=O)Nc3ccc(F)cc3C2c2ccccc2)cc1 (stereo not given)	i	i	i	i	i	i
COc1ccccc1-c1noc(-c2ccc(NC3CCCC3)c([N+](=O)[O-])c2)n1	i	i	nt	nt	nt	i
CNC(=O)/C=C1\NC(C)(C)Cc2c1ccc1ccccc21	i	i	i	i	i	?
O=C(COC(=O)c1ccccc1C(=O)c1ccc(Cl)c([N+](=O)[O-])c1)NC1CC1	i	i	i	i	i	22.4µM
Cc1cccc(NC(=S)/N=C(\N)Nc2nc(C)c3ccccc3n2)c1	i	i	?	i	i	i
N#Cc1c(NCCCO)nc(-c2ccco2)c2c1CCCC2	i	i	i	i	i	6.3µM
Cc1ccc(Cn2ccn(CC(=O)Nc3c(C)cc(C)cc3C)c(=O)c2=O)cc1	i	i	nt	nt	nt	i
Cn1cnc(S(=O)(=O)N2CCCC(C(=O)NCc3ccccc3)C2)c1 (stereo not given)	i	i	nt	nt	nt	i
O=[N+]([O-])c1ccc(O)c(C2=NNC(c3ccccc3F)C2)c1 (stereo not given)	i	i	i	i	i	5µM
CN(C)S(=O)(=O)c1ccc(C(=O)OCn2nnc3ccccc3c2=O)cc1	i	i	i	10µM	i	i
COc1cccc(NC(=O)COC(=O)c2ccccc2F)c1	i	i	i	i	i	i
SMILES	TbPYK inhibitor	AmpC detergent	SARS PLP yeast	AmpC inh no detg	RE007 growth inh	Sm TGR block
COc1cc(C(=O)NC(=S)Nc2ccccc2N2CCOCC2)cc(OC)c1OC	i	i	i	16µM	i	25µM
COc1cc2c(cc1Cl)/C(=C\CCN(C)C)c1ccccc1S2	i	i	i	i	i	28µM
N#Cc1c[nH]n2c(NC3CCCCC3)c(-c3ccc(F)cc3)nc12	i	i	nt	nt	nt	i
CN1CCN(c2ccc(NC(=O)c3cccc(OCc4ccccc4)c3)cc2)CC1	i	i	i	i	i	i
CC(C)N(Cc1c(O)ccc2c(=O)c(-c3ccc(Cl)cc3)coc12)C(C)C	i	i	i	i	i	40µM
COc1ccccc1NC(=O)C(C/C=C(\C)Cl)C(C)=O (stereo not given)	i	i	i	i	i	i
Cc1ccc2sc(N(Cc3cccnc3)C(=O)CCOc3ccccc3)nc2c1C	i[15.4 µM]	i	nt	nt	nt	35µM
O=C(c1ccco1)N1CCN(c2ncnc3sc4c(c23)CCC4)CC1	i	i	i	i	i	11.2µM
COc1cc(NC(=O)CCS(=O)(=O)c2nc(-c3cccs3)cc(C(F)(F)F)n2)cc(OC)c1OC	i	i	i	i	nt	?
CC(C)c1ccc(OCC(=O)NCCS(=O)(=O)N2CCN(c3ccc(F)cc3)CC2)cc1	i	i	nt	nt	nt	i
Cc1nc(N/N=C/c2ccccc2)nc(N(C)c2ccccc2)c1[N+](=O)[O-]	i	i	i	i	i	i
CC1(c2nnc(Cc3ccccc3)o2)CC(c2ccc(Br)cc2)=NO1 (stereo not given)	i	nt	nt	nt	i	nt
Cc1ccc(-n2nc(C)c3nc(CCC(=O)Nc4cccc(C)c4C)c(=O)n(C)c32)cc1	i	i	nt	nt	nt	i
COc1ccccc1-c1noc(-c2ccc(NCC3CCCO3)c([N+](=O)[O-])c2)n1 (stereo not given)	i	i	nt	nt	nt	i
CC1CCN(S(=O)(=O)c2ccc3c(c2)N(CC(=O)NCCN(C)C)C(=O)CS3)CC1	i	i	nt	nt	nt	i
COc1cc(NC(=O)C(C)C)ccc1NC(=O)c1ccco1	i	i	i	i	i	i
CC(C)Cn1c(N)c(C(=O)COC(=O)c2cc(-c3ccco3)nc3ccccc23)c(=O)n(C)c1=O	i	i	i	i	i	6.3µM
CCC(C)NC(=O)CS(=O)Cc1nc(-c2ccccc2C)oc1C (stereo not given)	i	?	i	i	i	8.91µM
COc1cc(C2CC(c3cccs3)=NN2C(=O)CCl)ccc1OC(F)F (stereo not given)	i	i	i	i	i	7.9µM
